Assay outcomes (PubChem)
ST2 IL33 inh – inhibitors of human ST2 (IL1RL1) binding to IL-33, primary screen, biochemical, AlphaLISA | Interleukin-1 receptor-like 1 (Homo sapiens), Q01638 | AlphaLISA ST2-Fc/biotin-IL-33 interaction, 1 h | inhibition, % for hits at 17 µM | hit rate 2.3% among 78,000 | AID 1259354, 2018; in the data active means inhibition above about 30%
Target sequence (Q01638 whole entry, looked up): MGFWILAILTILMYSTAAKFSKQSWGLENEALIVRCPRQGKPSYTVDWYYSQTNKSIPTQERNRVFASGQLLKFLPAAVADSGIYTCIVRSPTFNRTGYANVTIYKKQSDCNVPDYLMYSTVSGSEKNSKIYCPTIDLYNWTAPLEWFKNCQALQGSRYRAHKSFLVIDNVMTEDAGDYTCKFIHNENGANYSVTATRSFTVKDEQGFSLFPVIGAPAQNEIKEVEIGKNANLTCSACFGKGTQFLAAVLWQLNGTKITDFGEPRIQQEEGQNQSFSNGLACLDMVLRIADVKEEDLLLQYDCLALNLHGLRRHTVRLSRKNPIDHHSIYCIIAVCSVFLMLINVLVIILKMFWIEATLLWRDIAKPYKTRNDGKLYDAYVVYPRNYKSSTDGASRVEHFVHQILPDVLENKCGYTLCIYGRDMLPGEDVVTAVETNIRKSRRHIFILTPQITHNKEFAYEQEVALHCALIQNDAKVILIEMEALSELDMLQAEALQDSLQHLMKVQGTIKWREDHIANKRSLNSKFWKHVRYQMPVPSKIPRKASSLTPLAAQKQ
Starred values were filed as active, the others as inactive; i = inactive; ! = not confirmed by another sample. This is one part of a sample in which hits are shown more often than they occur.

SMILES	ST2 IL33 inh
O[C@@H]1C[C@@H](c2nc(-c3ccc4c(c3)OCO4)no2)N(Cc2ccc(Cl)cc2)C1	i
O=C(NCCc1ccc(Cl)cc1)c1ccc(Cn2c(=O)[nH]c3ccsc3c2=O)cc1	37%*!
CCc1nnc(NC(=O)CSc2nc3c(c(=O)n2-c2ccc(C)cc2)SCC3)s1	i
COc1ccc2oc(=Nc3ccc(C(F)(F)F)cc3)c(C(=O)NC(C)=O)cc2c1	i
Cc1ccc(-c2nnc3s/c(=C\c4ccc([N+](=O)[O-])cc4)c(=O)n23)cc1	i
Cc1ccc(NC(=O)c2ccc(C(=O)Nc3ccc(C)cc3)cc2)cc1	i
Cc1ccc2oc(=O)c(-c3nc4ccccc4s3)cc2c1	36%*
Cc1ccccc1C(C(=O)NCc1c(C)noc1C)N(C)C (configuration not stated)	i
O=C1c2ccccc2C(=O)N1CC(O)COc1ccccc1 (configuration not stated)	i
COc1ccc(S(=O)(=O)Nc2cc(C)ccc2C)cc1	i
CC(C)C(C(=O)NC1CCCCC1)N1C(=O)c2ccccc2C1=O (configuration not stated)	i
Cc1ccc2nc(NC(=O)C3CC=CCC3C(=O)O)sc2c1 (configuration not stated)	i
O=C(NCc1cccnc1)C1CCN(CC2CC=CCC2)CC1 (configuration not stated)	i
CCc1ccccc1NC(=O)c1ccc([N+](=O)[O-])cc1	i
CN(CCNC(=O)Cc1ccccn1)S(C)(=O)=O	i
O=C1C(=Cc2ccc(Br)o2)C(=O)c2ccccc21	52%*
COC(=O)c1ccc(F)c(S(=O)(=O)N2CCOCC2)c1	i
c1ccc(N=c2scc(-c3ccccc3)n2CCN2CCOCC2)cc1	i
O=S(=O)(N=C(Nc1cccc(O)c1)c1ccccc1)c1ccc(Cl)cc1	i
N#C/C(=C/c1ccc(F)cc1)c1nc(-c2ccccc2)cs1	56%*
COc1cc(/C=C/c2c([N+](=O)[O-])c(=O)n(C)c(=O)n2C)ccc1OCc1ccccc1	i
O=C(CCCn1cnnn1)N1C[C@H]2CC=CC[C@H]2C1	i
COc1ccc(/C=C2\C(=O)N(c3ccccc3)N=C2C)cc1[N+](=O)[O-]	i
C=CCOc1ccc(C=Nc2ccc(C)c(Cl)c2)c(O)c1	92%*
COc1ccc(-c2ccc(/C=C3\C(=O)N(c4cccc(Cl)c4)N=C3C)o2)cc1[N+](=O)[O-]	49%*
SMILES	ST2 IL33 inh
CCn1c(C2CCN(C(=O)c3cc4c(s3)CCCC4)CC2)nn(C)c1=O	i
CCCc1cc(-c2cc(NC3CCNCC3)nc3[nH]ccc23)nc(C)n1	38%*
O=C(c1cc2nc(-c3ccco3)cc(C(F)(F)Cl)n2n1)N1CCOCC1	i
COCc1cc(C)n(CC(=O)c2ccccc2)c(=O)c1C#N	i
Cc1ccc(NC(=O)c2cc3cc(Br)ccc3oc2=O)cc1C	i
Cc1cccc(-c2ncc(-c3nccn3CCCc3nn[nH]n3)cn2)c1	i
O=C(NCC1CCCO1)C1CC(=O)N(c2ccc(Br)cc2)C1 (configuration not stated)	i
Cc1ccc(NS(=O)(=O)c2cccc3c2C(=O)c2ccccc2C3=O)c(C)c1	64%*
N#C/C(=C/C=C/c1ccccc1)c1nc(-c2ccc(F)cc2)cs1	40%*
O=C(NCCCN1CCOCC1)c1ccc2c(c1)N(Cc1ccc(Cl)cc1)C(=O)CS2	i
C=CCNc1nc2ccccn2c(=O)c1/C=C1\SC(=O)N(CCC)C1=O	i
OC1CCCN(c2ccnc(N3CCN(CCc4ccccc4)CC3)n2)C1 (configuration not stated)	i
COc1cc(NS(=O)(=O)c2ccc(NC(=O)c3ccc(OC)c(OC)c3)cc2)nc(OC)n1	i
Cc1nc(Oc2ccc(F)cc2)c(C(N)=O)c(C)c1Cl	i
O=C1OC(c2ccccc2Cl)=N/C1=C\C=C\c1ccccc1	34%*
COc1cc(C2Nc3ccccc3NC3=C2C(=O)CC(c2ccc(C)cc2)C3)cc(OC)c1OC (configuration not stated)	i
CCN(CC)S(=O)(=O)c1ccc(C)cc1	i
Cc1ccc(CN2CCSc3ccc(C(=O)NCCN4CCOCC4)cc32)cc1	i
Cc1c(Cl)ccc2c1=NC(=O)C=2c1sc(Nc2ccc(Br)cc2)nc1O	i
Cc1cc(C)cc(NC(=O)C(=O)NCCC2=CCCCC2)c1	i
COc1ccccc1N1CCN([C@@H]2[C@H](O)[C@H](CO)O[C@@H]2CNS(=O)(=O)c2ccc(C)cc2)CC1	73%*
COc1ccc(Nc2cc(C)nc(-c3ccccc3O)n2)cc1	i
COc1ccc(-c2cc(N3CCN(S(=O)(=O)c4c(C)noc4C)CC3)ncn2)cc1	i
CCC(=O)Nc1ccc(C(=O)Nc2ccccc2OC)cc1	i
CCOc1ccc(-c2nc3s/c(=C\C=C\c4ccccc4OC)c(=O)n3n2)cc1	i
SMILES	ST2 IL33 inh
COc1ccccc1N1CCN([C@@H]2[C@H](O)[C@H](CO)O[C@@H]2CNS(=O)(=O)c2cccs2)CC1	i
Nc1nc(N)nc(-c2ccc(Oc3ccccc3)cc2)n1	i
Cc1cccc(C(=O)Nc2ccc([N+](=O)[O-])c(NC(=O)c3cccc(C)c3)c2)c1	i
O=C(CCc1ccco1)NC1CCCN(CCc2ccccc2)C1 (configuration not stated)	31%*
COc1ccc(-c2nc3sccn3c2Nc2ccc3c(c2)OCO3)cc1	30%*
COc1cc(/C=C2/C(=O)N(c3ccc(Br)cc3)N=C2C)cc([N+](=O)[O-])c1O	i
Cn1c(Br)nc2c1c(=O)n(Cc1ccccc1)c(=O)n2C	i
O=C1C(Nc2ccccc2)=CC(c2ccc(O)cc2)N1c1ccccc1 (configuration not stated)	i
O=C(c1cc(Cn2cnc3ccccc32)[nH]n1)N1CCC1c1ccc(F)cc1 (configuration not stated)	i
N=C1S/C(=C/c2ccc(-c3ccccc3C(=O)O)o2)C(=O)N1c1nccs1	i
CN(Cc1ccco1)S(=O)(=O)c1ccc2c(c1)oc(=O)n2C	i
CCCCN(C)C(=O)Cc1c(C(=O)O)[nH]c2ccccc12	i
O=c1c2ccccc2ncn1CCCCSc1ccc(Cl)cc1	i
O=C(NCc1ccccc1)c1cc(-c2ccc3c(c2)OCO3)on1	i
O=C(Nc1cccc([N+](=O)[O-])c1)c1cc2cc(Br)cc(Br)c2oc1=O	i
C=CCn1c(C)csc1=Nc1ccc(S(=O)(=O)Nc2nc(C)cc(C)n2)cc1	i
CN(Cc1cccc2cccnc12)c1ncnc2nc[nH]c12	i
Cc1cc(C)c(C(=O)N2CCc3c(cnc(C)c3CNC(=O)/C=C/c3ccccc3)C2)[nH]1	i
CC1=NN(c2ccccc2)C(=O)/C1=C/c1cccc(Br)c1	i
O=C(N[C@H]1C[C@H]2C(=O)NC[C@@H](CCC(=O)N3CCN(c4ccccn4)CC3)N2C1)C1CC1	i
COC(=O)C1C(=O)C2=C(CC1C)NC(C)=C(C(=O)OC1CCCC1)C2c1ccc(OC)cc1 (configuration not stated)	i
CC(=NCc1ccccc1)C1=C(O)CC(C)(C)CC1=O	i
CC(C)(C)C(=O)Cn1c(=O)n(-c2ccc(F)cc2)c(=O)c2sccc21	i
Cc1ccc(S(=O)(=O)Nc2ccccc2-c2ccccc2)cc1	i
